In all, about 360,000 compounds went through this assay and about 1,300 (0.36%) were called active. Cut-off read from the data, not from the text of the source: active = inhibition above about 34% (passing the limit was not always enough); inactive = the rest. Many of the other results were omitted from the sample, so actives are more common in it than they were.

Chain of C-X-C chemokine receptor type 6 (Homo sapiens) (O00574 whole entry, looked up): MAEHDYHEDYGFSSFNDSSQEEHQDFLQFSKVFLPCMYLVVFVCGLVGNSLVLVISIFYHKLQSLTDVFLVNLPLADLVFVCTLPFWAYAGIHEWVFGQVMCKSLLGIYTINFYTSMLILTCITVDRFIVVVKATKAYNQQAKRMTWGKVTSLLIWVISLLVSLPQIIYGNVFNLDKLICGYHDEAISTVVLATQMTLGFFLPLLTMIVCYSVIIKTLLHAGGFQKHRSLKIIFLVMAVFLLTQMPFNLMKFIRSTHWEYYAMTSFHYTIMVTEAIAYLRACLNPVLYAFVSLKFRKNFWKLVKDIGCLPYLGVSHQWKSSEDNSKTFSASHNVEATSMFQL

This assay has as its target C-X-C chemokine receptor type 6 (Homo sapiens) (UniProt O00574). The assay is described as follows: blockade of CXCL16-induced CXCR6 beta-arrestin recruitment – cell-based, luminescence, CHO-K1 PathHunter, 1536-well, primary screen (AID 602244).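 Note: antagonist mode with CXCL16 agonist at 10 nM final; 0% = 10 nM CXCL16 with DMSO and 100% = unstimulated wells without agonist.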 To be noted: at 20 µM, active compounds read high. (Recruitment of arrestin is a read-out of receptor activation apart from second messengers.)
Usually inhibition stands for the change of the read-out against control, counted positive when it falls. Turning to `Cc1cc(F)ccc1NC(=S)NCCc1ccccc1`, the inhibition is -0.7% (inactive).

With `Cc1ccc(S(=O)(=O)N2CCOCC2)cc1NC(=O)c1ccncc1`, the inhibition is -5.9% (inactive). Regarding `CCCC1CCC(=NNC(=S)NCCc2ccccc2)CC1` (stereo not drawn), the inhibition is 40% (active).

With `CC(=O)N1Cc2ccccc2CC1C(=O)O` (stereo not drawn), the inhibition was 8% (inactive). In the case of `O=C1c2ccccc2NC(c2ccccc2O)N1NS(=O)(=O)c1ccccc1` (stereo not drawn), the inhibition is -0.7% (inactive).

For `O=S(N1CCCCCC1)C12CC3CC(CC(C3)C1)C2` (stereo not drawn), the inhibition is -6.4% (inactive). Turning to `Cc1ccc2c(c1)N(CC(=O)NCCc1ccc(Cl)cc1)C(=O)c1cccnc1O2`, the inhibition is -3.1% (inactive). The result for `Cc1c(NC(=O)C(C)Oc2cccc(Cl)c2)c(=O)n(-c2ccccc2)n1C` (stereo not drawn) reads -5% (inactive). The result for `Cc1nn(C(C)CC(=O)O)c(C)c1C` (stereo not drawn) reads 3.3% (inactive). Take `CC(C)OC(=O)CN1C(=O)C(=O)c2ccccc21`: the inhibition was 68% (active). As for `CCN(CC)CCN1C(=O)C2C(C(=O)Nc3ccc(Br)cc3)C3C=CC2(O3)C1C(=O)NC1CCCCC1` (stereo not drawn), the inhibition is 7.8% (inactive).

Turning to `Cc1ccc(C23CC4CC(CC(C(=O)NCC(=O)O)(C4)C2)C3)cc1`, the inhibition was 1.5% (inactive). Consider `Cn1cccc1C(=O)NC(=O)COC(=O)Cc1coc2ccc3ccccc3c12`, for which the inhibition is -1.2% (inactive).

Take `CCCCN(CCCC)C(=O)CCS(=O)(=O)c1ccc2c(c1)n(C)c(=O)c(=O)n2C`: the inhibition is -7.5% (inactive). Regarding `Nc1nc2c(ncn2[C@@H]2O[C@H](CNCc3ccc(OCCCN4CCOCC4)cc3)[C@@H](O)[C@H]2O)c(=O)[nH]1`, the inhibition is -4.2% (inactive). Consider `O=C(/C=C/Sc1ncn[nH]1)c1ccc(Cl)cc1`, for which the inhibition was 17.1% (inactive). For the compound `CC1CCC(C(C)C)C(=O)/C1=C\c1ccc(NC(=O)CCC(=O)O)cc1` (stereo not drawn), the inhibition is 1% (inactive). In the case of `Cc1oc2cc([N+](=O)[O-])c(O)c([N+](=O)[O-])c2c1C(=O)c1ccc(Br)cc1`, the inhibition was 25.7% (inactive). Take `C/C(=N\NC(=O)Cc1ccc(Cl)cc1)c1ccccn1`: the inhibition is 88.7% (active). Turning to `CCOC(=O)C1CCN(C(=O)c2oc3ccc(S(=O)(=O)N4CCCCCC4)cc3c2C)CC1`, the inhibition is -3.5% (inactive). Consider `COC(=O)/C=C\C(=O)Nc1cccc([N+](=O)[O-])c1`, for which the inhibition was 74.8% (active).

For `COc1ccc2c(c1)c(=Cc1ccc(N(C)C)cc1)c1cc(-c3ccccc3)[n+](C)n12`, the inhibition is 39.6% (active).

For the compound `CCOC(=O)N1CCC(Nc2c(NCCCN3CCN(CC)CC3)c(=O)c2=O)CC1`, the inhibition was 8.9% (inactive).

As to `CC(=O)Nc1cc(-c2ccc(N3CCN(C)CC3)cc2)cn2c(-c3cccc(C(=O)N(C)C)c3)cnc12`, the inhibition is -6.6% (inactive). Regarding `COc1cc(NC(=O)C2CCN(c3cnccn3)CC2)cc(OC)c1`, the inhibition was -10.3% (inactive). Turning to `COc1ccc(CCNC(=O)CSc2nc(-c3ccc(OC)c(OC)c3)ccc2C#N)cc1`, the inhibition was 7.6% (inactive). As for `COc1cc(C(C)=O)ccc1OC(=O)CN1C(=O)c2ccccc2C1=O`, the inhibition was 1.2% (inactive).

For the compound `CC(=NNC(=S)N1CCCCCC1)c1ccccn1`, the inhibition is 19.5% (inactive). Regarding `CCn1cc(C(=O)N2CC=C(c3ccccc3)CC2)c(=O)c2ccc(C)nc21`, the inhibition is -18.1% (inactive). In the case of `CSCCC(NC(=O)COc1ccccc1)C(=O)OCCOc1ccc(Br)cc1` (stereo not drawn), the inhibition is 2.8% (inactive). For the compound `Cc1cccc(NC(=O)Cn2cc(C(=O)c3ccco3)c3ccccc32)c1`, the inhibition is 4.5% (inactive). `COC(=O)C1=C(C(=O)OC)[C@@H]2N(C)c3ccccc3[C@@]23C[C@@H](C(=O)OC)N(C(C)=O)C3=N1`: the inhibition is 0.7% (inactive). The result for `CC(C)N1C(=O)C2C(C(=O)NC3CCCCC3)C3C=CC2(O3)C1C(=O)NC1CCCC1` (stereo not drawn) reads -4.9% (inactive); that for `CC(C)(C)C1CCC(=NNC(=O)c2ccc(Br)o2)CC1` (stereo not drawn), -5% (inactive); that for `O=C(C1CC(=O)N(C2CCCCC2)C1)N1CCN(c2ccccc2)CC1` (stereo not drawn), 37% (active).

On to `CCCCS(=O)c1snnc1C` (stereo not drawn), for which the inhibition was -4.7% (inactive). The result for `CCO[C@H]1OC(C(=O)N2CCN(Cc3ccccc3)CC2)=C[C@@H](c2cn(C(C)=O)c3ccccc23)[C@@H]1CCCO` reads -0.6% (inactive); that for `O=[N+]([O-])c1c(NCCO)cc(Sc2nc3ccccc3s2)c2nonc12`, 94.3% (active).

Regarding `Cc1cc(C)nc(S/C=C/C(=O)c2ccccc2)n1`, the inhibition was 46.1% (active). In the case of `CC(=O)Oc1ccc(Cn2c(C)c(C(=O)NCc3ccc(C#N)cc3)sc2=O)cc1`, the inhibition is 3.1% (inactive). As to `O=C(CCS(=O)(=O)c1ccccc1)Nc1nc2c(s1)CCCC2`, the inhibition is -0.7% (inactive). Take `CCCCNC(=S)N/N=C1\CCCCc2ccccc21`: the inhibition is 37.6% (active). With `CCCc1cc(=O)oc2c(C)c(OC(C)C(=O)NCC(O)c3ccccc3)ccc12` (stereo not drawn), the inhibition was 2.9% (inactive). Consider `C=CCOc1ccc(Cl)cc1CNCCCN1CCOCC1`, for which the inhibition was -3% (inactive).

On to `Nc1nnc(C2CCCC2)s1`, for which the inhibition was -3.7% (inactive). The result for `COc1ccc(S(=O)(=O)N(C)CC(=O)N2CCCC2)cc1Cl` reads -1.8% (inactive).

As for `C/C(=N\NC(=S)NCc1ccccc1)C1CCCCC1`, the inhibition is 21.2% (inactive). As for `C=CCC1(C#N)C(=S)NC(C)=C(C(=O)OCC)C1c1ccccc1` (stereo not drawn), the inhibition was -3.2% (inactive). As for `COc1ccc(C2NC(=O)C(=O)/C2=C(\O)c2ccc(Cl)cc2)cc1OC` (stereo not drawn), the inhibition is 0.4% (inactive). The result for `S=c1[nH]ccn1-c1ccc(Cl)cc1` reads -3.9% (inactive). The result for `CCc1nn(-c2cc(Oc3cccc4ccccc34)nc(-c3ccccc3)n2)c(N)c1C#N` reads 0.4% (inactive); that for `O=C(NCc1ccccc1)C1c2ccccc2OCC(=O)N1CCCN1CCOCC1` (stereo not drawn), 3.7% (inactive); that for `O=C(CSc1nc2cc3c(cc2c(=O)n1CCC1=CCCCC1)OCO3)NCc1ccco1`, 6.1% (inactive). Turning to `CC1CCN(S(=O)(=O)c2ccc3c(ccn3CC(=O)O)c2)CC1`, the inhibition was 7.6% (inactive). In the case of `CCCCc1nc2ccccc2c(NC(=O)CN2CCN(C)CC2)c1CCC`, the inhibition was 2.4% (inactive). The result for `Cc1cccc(CS(=O)(=O)c2ncc(Cl)c(C(=O)Nc3ccc(F)cc3)n2)c1` reads 57% (active); that for `O=[N+]([O-])c1ccccc1N/N=C1\CCc2ccccc21`, 2.8% (inactive); that for `CSCCC(NS(=O)(=O)c1ccc(C)cc1)C(=O)NCCc1c[nH]c2ccccc12` (stereo not drawn), -6% (inactive). `O=C(c1ccc(Cl)c(S(=O)(=O)N2CCCCCC2)c1)N1CCN(c2ccc(O)cc2)CC1`: the inhibition is -20.6% (inactive).

Turning to `CC(Oc1cccc(Cl)c1)C(=O)Nc1ccc(S(=O)(=O)Nc2ncccn2)cc1` (stereo not drawn), the inhibition was -1.1% (inactive). Turning to `CCOn1c(=O)c(=O)n(O)c2ccccc21`, the inhibition is 3.7% (inactive). The result for `O=C1C=CC(=O)N1c1ccc(N2CCCCC2)cc1` reads 74.7% (active); that for `CCN(CC)P(=O)(/C(Cl)=C\Nc1c(C)n(C)n(-c2ccccc2)c1=O)N(CC)CC`, 9.1% (inactive). On to `CC(C)Cc1cc(C(=O)NCCc2ccccc2)no1`, for which the inhibition is 1.7% (inactive).

With `NC(=O)C1=C[C@@H](c2ccc3c(c2)OCO3)C[C@@H](OCCCCO)O1`, the inhibition was 1.5% (inactive). For `O=C(NN1CCOCC1)c1cccc(F)c1`, the inhibition is 0.7% (inactive).

On to `O=C(Nc1ccccc1Cl)/C(Cl)=C(\Cl)S(=O)c1ccccc1` (stereo not drawn), for which the inhibition is 93.1% (active). As to `COc1cccc(CC(=NO)c2cccc(OC)c2)c1`, the inhibition was 7.2% (inactive). The result for `Cc1ccc([C@H]2N[C@]3(CCCN(Cc4ccccc4)C3=O)[C@H]3C(=O)N(Cc4ccccc4)C(=O)[C@@H]23)cc1` reads 3.3% (inactive).

Turning to `NC(=O)C1(Nc2ccc([N+](=O)[O-])cc2)CCCC1`, the inhibition is 1.8% (inactive). On to `CCc1cc2c(=O)n(-c3ccccc3)c(SCC(=O)O)nc2s1`, for which the inhibition is -2% (inactive). Regarding `CC(CC(=O)Nc1ccc(F)cc1F)S(=O)(=O)c1ccc2c(c1)NC(=O)CO2` (stereo not drawn), the inhibition is 6.2% (inactive). As to `Cc1ccc(-n2[nH]c(C)c(/C=N/N3C(=O)c4cccc5cccc(c45)C3=O)c2=O)cc1`, the inhibition is 48.5% (active). As for `Cc1ccc(NC(=O)CCC(=O)N/N=C/c2ccco2)c(C)c1`, the inhibition was -4% (inactive). The result for `O=C(CSc1cccc2cccnc12)N/N=C/c1cccnc1` reads 48.3% (active); that for `CC(NC(=O)Nc1cccc([N+](=O)[O-])c1)c1ccc2c(c1)OCO2` (stereo not drawn), 7.9% (inactive).

`CN(CCCC(=O)Nc1nccs1)S(=O)(=O)c1ccc(Cl)cc1`: the inhibition is 0.8% (inactive).

As for `CCCNC(=O)c1cc(C2CCCN(C(=O)c3ccc4c(c3)CCO4)C2)on1` (stereo not drawn), the inhibition is -0.8% (inactive). Turning to `CCCCc1nc2cc(C(=O)N3CCCCC3CCO)ccc2o1` (stereo not drawn), the inhibition was 4% (inactive). `O=C(NCCc1ccccc1)C1CCC(Cn2c(=O)c3ccccc3n(Cc3cccnc3)c2=O)CC1` (stereo not drawn): the inhibition is -5.3% (inactive). Take `CC1=C/C(=N\OS(=O)(=O)c2ccccc2)C=CC1=O`: the inhibition is 62% (active). For the compound `CCN1CCN(c2ccc(S(=O)(=O)N3CCCCC3)cc2NC(=O)c2cccc(NC(C)=O)c2)CC1`, the inhibition is 1.9% (inactive).

With `O=S(=O)(NCc1ccccc1Br)c1ccccc1Br`, the inhibition was 4.3% (inactive). `CS(=O)(=O)c1ccc(Cl)c(NC(=O)COC(=O)c2cccc(S(=O)(=O)N3CCCC3)c2)c1`: the inhibition is 8.6% (inactive). Regarding `Cc1ccc(C(=O)CNc2ccc(F)cc2)cc1`, the inhibition is 46.4% (active). Regarding `CCCC(=O)Nc1ncnc2c1ncn2[C@@H]1O[C@@H]2OP(=O)(O)OC[C@H]2[C@H]1OC(=O)CCC`, the inhibition was -1% (inactive). Consider `CC[C@@H]1Cc2cc(O)ccc2C2=C1c1ccc(O)cc1C[C@H]2CC`, for which the inhibition was -3.2% (inactive). In the case of `C/C(=N\NS(=O)(=O)c1ccc(Cl)cc1)c1ccc(NC(=O)c2ccco2)cc1`, the inhibition was 0.1% (inactive). The result for `CC(C)c1ccc(S(=O)(=O)N2CCC3(CC2)OCCO3)cc1` reads -0.4% (inactive); that for `CC(=O)N/C(=C\c1ccc(F)cc1)C(=O)NC(Cc1ccccc1)C(=O)O` (stereo not drawn), 1.6% (inactive); that for `Cc1cccc(N2C(=O)CC(SC(N)=Nc3ccccc3)C2=O)c1` (stereo not drawn), 2.2% (inactive). Regarding `Cc1cc(OCCOc2cccc3cccnc23)c(C)cc1Cl`, the inhibition was -1.8% (inactive).

Take `COc1ccccc1OCCNC(=O)c1cc([N+](=O)[O-])cc([N+](=O)[O-])c1`: the inhibition is -9.6% (inactive).

The record behind these values is PubChem BioAssay AID602244 (Sanford-Burnham Center for Chemical Genomics, 2012).
